According to PubChem BioAssay AID1159506 (National Center for Advancing Translational Sciences (NCATS), 2015):
Whole data set: some 59,000 sequences, median the read-out near -0.00055, cut for the lowest 2% near -2. This is one part of a sample in which the lowest values are shown more often than they occur.

Test: Identification of proteins required for the processing of the EWS-FLI1 nascent transcript;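 also: robust z of luciferase light less the median z of siRNAs with the same seed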
Details: TC32 Ewing sarcoma NR0B1-luc vs CMV-luc (EWS-FLI1 target promoter against control promoter), 48 h; screened at 20 nM (by protocol)
Method in brief: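 Three siRNAs per gene, each in a separate well at 20 nM, were transfected into TC32 cells bearing either reporter construct. Luminescence was measured two days on, and per-gene comparison relied on seed-corrected Z values.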

Sequence	seed-corrected z-score
AUACUUGUACAAUCGGUGC against DIDO1	0.123
UUCGAUAGAAUUUGAAAGC against SUGP2	-2.02
UUGUUGGACAAGUCGAUGG against LRRC57	0.339
UUUUCAUAGAGGAUGAUCU against CRYBB2	1.03
AGAUGUUCCACACUCUGCC against C1orf95	-3.59
UUUAUAUCCAUAUCCUUUC against PPIC	0.0569
UUUUGUGCAUAGACCAUAG against DHRS12	-0.542
UCUUAUCCAAGGGACCAGC against MED1	-0.541
UUUGGGUCCUCGAUCACCC against COL8A1	-1.06
UGGUUGAUUAGUAAAGCAC against C10orf113	-0.339
AAUGGAAAUAUUCUCGACC against CNRIP1	-0.303
UAUAGAACAAGGUAAAUCC against MTF2	0.208
UGCUCUCUCAGAAUCUCGC against SPA17	-0.647
UUCGUCCUUAUGCUCUUUC against HOXA7	0.383
UCCUUUGAUAGCCUCUUCG against ELAVL3	-0.214
UCUGCGGUUACUCUCCAUC against TLX1	-0.0327
UGGGAUCUAACUCCUUAGC against IFT172	-2.76
UACAGUUCCUCAAUGUUCA against IL1F10	1.27
UCAAUCACACGUCUUAUGC against TRMT5	0.553
ACUGUUGUCACUGCGGUGG against GPR20	-0.419
UCGUUUCAAAGGGCUGUGG against SAMD4A	-2.94
AAGGUGUUUCGAGUUAUGC against POLR2J	-0.205
ACACUCAAAAUUACCAGCU against LEMD2	-1.09

Sequence	seed-corrected z-score
AAUGGGAAAAGAAUUGCUU against IGFBP7-AS1	0.0752
UAGGAAAUCAUCUCCCUCC against TMEM169	-3.9
UAAUGAGCAGUGACUCUGG against BTBD11	0.456
AUCGGUAAGAUCCUAAUGG against VPS13A	0.281
UACAUGAGCCUUGAUCUGG against FAU	1.08
UCUGCGGAAACUUUGGUGG against CDH11	-0.023
UUGAACUAAACAUAUCAGC against TAB3	1.2
UAUGCUGUCGGAUGAGUCC against ATF1	0.345
UGAAGUCGUAGAUCUCACG against PTDSS2	-2.62
UUAAUUACUCUCUUCAAUG against UGT2B7	-0.533
UCUGCGAUCAGUACCACUG against RBBP4	0.278
UUCAGGAUCGCGGUUAUCA against OR4X2	0.269
AUAGUGCUCAUGAACAUGG against OR7G1	0.135
UAGGGCGCAAGGGUAUGUG against SPDYE3	-0.136
ACAGUACAUAGUAGGGUGG against PRR34	-2.82
UGACUGACAACUUCUGGAU against PAK6	-0.344
UAGGAAUCCUCGUUUAGUG against YWHAH	0.112
UUAGAGUCAUGCAUGAGGG against MROH7	-0.225
UCUGCGUUCUGAUUGGUGG against ANKRD55	-4.59
UUCUUUCGCAUUGCAAUGC against CMC2	0.187
UUUUUGGUCACCGGUUGCC against GRK5	-0.48
UAUGGGAGUGUCAAUAAUC against PDHB	-0.681
UUCGGUUCAUGACAAAUAC against SLC35F5	0.354

Sequence	seed-corrected z-score
UUUGCUAGAAGCCUUCUUG against DOK6	-0.847
UGAAGUUACAUUCAGUUCU against ZFAND3	0.106
UUCGAAUAGUAGAAAGUCG against ABCB5	0.0668
UGGUUGUACGCGAUGUCCG against FZD1	-3.54
UAUCUCCACAUACCCGUUC against INHBA	-0.368
UCGAUCUUCAGGUCGUUGC against ATXN1	-0.921
UAUGUACAUGCAGCAGGCC against PVRL4	-0.603
UUGAGUAAGAGAUGGACCC against ZNF184	-0.444
UUAGGUUCAACAUCCACAA against SNRPD1	-2.57
AAUGAAGGAACCAUUGCCC against IL18BP	1.21
AGCUUGUACAGUGUUAUCC against PTPN4	-2.22
AGUACUACCAAAGAGAUGG against TBC1D23	0.0728
AUAGAAGUCAACCUCAUUC against CASQ2	0.181
UGUUGAGUAGGUCCGUUCC against EPHA7	0.58
UUCUUGAUCAUCAUUCACC against SLC7A6OS	0.569
AUGUGGGUAAAAACUUGCU against NGRN	-2.09
UUUCAGAUAAGCACGAAGC against EIF3M	1.89
UAAACUUCCCUUUAAAAAC against IRF8	-0.00875
UAACGAUACAUUUGCUUGG against SGIP1	0.118
UACAGUACAAACAAGGCUG against CEBPA	-0.377
AAAGAGAUAAUGUUCCUCC against FAM180B	0.869
